From PubChem BioAssay (NCATS)
Active and inactive are the calls of the source. Calls follow the shape of the dose curve; as a rule, active = well fitted inhibition curve with a large enough effect; inconclusive = small, poorly fitted or top-dose-only effect; inactive = flat fitted curve, though single readings scatter.

Each compound was assayed against Luciferin 4-monooxygenase (Photinus pyralis) (UniProt P08659) (assay: Primary firefly luciferase (FLuc) qHTS assay for identification of artifact compounds. (AID 1845220; also: nearly all actives have a fitted effect of over 60% in size;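 as to activity change, negative = inhibition: plate controls were DMSO vehicle for no effect and no enzyme for full effect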)). Conditions: purified firefly luciferase, luminescence, 5 min; series mostly up to 54.1 µM; activity change, negative = inhibition: at the top concentration.
Summary of the method: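 qHTS, 15 min compound preincubation with substrate (10 uM luciferin, 10 uM ATP) at RT, then 10 nM FLuc; 5 min; luminescence; % inhibition vs no-enzyme/DMSO controls, 4-parameter Hill fit.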
`CC(=O)OCC1OC(O[C@H]2CC[C@@]3(C)C(CC[C@]4(C)C3CC=C3[C@@H]5CC(C)(C)CC[C@]5(C(=O)O)CC[C@]34C)[C@]2(C)CO)C(O)C(O)C1OC1OC(C)C(O)C(OC2OCC(O)C(O)C2O)C1O` (stereo not given in full) was tested, and the outcome was “inactive [at 11.6 µM]”.
With `COc1cccc(Cn2ncc3c4sc(S(C)=O)cc4n(C)c3c2=O)c1` (stereo not given) the “activity change, negative = inhibition” value was 3.41% (inactive).
For `CCCNCCOc1ccc(NC(=O)c2c[nH]c3c2C(=O)CCC3)cc1F`, the “outcome” value was “inactive”.
In the case of `C/C=C(/C)C(=O)OC1C2OC2C2(CO2)C2C3OC(=O)C(C)C3CCC12C` (stereo not given), the “outcome” value was “inactive”.
`CC(=O)OC1CCC2(C)C(CCC3(C)C2CC=C2C4CC(C)(C)CCC4(C)CCC23C)C1(C)C(=O)O` (stereo not given) was tested, and the “activity change, negative = inhibition” value was 1.66% [at 25.7 µM] (inactive).
With `COc1cnc(-c2ccc(Cn3c(CC(C)(C)C(=O)O)c(SC(C)(C)C)c4cc(OC[C@@H]5Cc6ccccc6N5C(C)=O)ccc43)cc2)nc1` the “outcome” value was “inactive”.
`C=C(C)[C@@H]1CC[C@]2(C(=O)O)CC[C@]3(C)[C@H](CCC4[C@@]5(C)CCC(=O)C(C)(C)C5C(O)C[C@]43C)C12` (stereo not given in full) was tested, and the “outcome” value was “inactive [at 25.7 µM]”.
In the case of `CC1=C2C[C@H]3OC(=O)[C@H](O)[C@@]4(O)[C@@H](C)[C@@H](O)[C@H](O)C([C@@]2(C)[C@H](O)[C@@H](O)C1)[C@@]34C` (stereo not given in full), the “activity change, negative = inhibition” value was 2.07% (inactive).
In the case of `C=CC(C)(O)CC/C=C(\C)C(=O)O[C@@H]1[C@@H](O)[C@H](OC(C)(C=C)CC/C=C(\C)C(=O)O)O[C@H](CO)[C@H]1OC(=O)/C(C)=C/CCC(C)(O)C=C` (stereo not given in full), the “outcome” value was “inactive [at 25.7 µM]”.
For `NC[C@H]1CCC[C@@H](CNC(=O)[C@@H](Cc2c[nH]c3ccccc23)NC(=O)N2CCC3(C=Cc4ccccc43)CC2)C1`, the “outcome” value was “inactive”.
